Dicer processing: inhibitors of human Dicer processing of pre-microRNA | cat-ELCCA pre-miR-21 Dicer processing, chemiluminescence; active compounds read high | z-score at 25 µM | 47,000 tested, 6% active; in the data active means z-score above about 3, passing the limit was not always enough;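 further: plate controls were vehicle for no effect and no enzyme for full effect; higher signal means more uncleaved substrate so more Dicer inhibition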
Target sequence (Q9UPY3 whole entry, looked up): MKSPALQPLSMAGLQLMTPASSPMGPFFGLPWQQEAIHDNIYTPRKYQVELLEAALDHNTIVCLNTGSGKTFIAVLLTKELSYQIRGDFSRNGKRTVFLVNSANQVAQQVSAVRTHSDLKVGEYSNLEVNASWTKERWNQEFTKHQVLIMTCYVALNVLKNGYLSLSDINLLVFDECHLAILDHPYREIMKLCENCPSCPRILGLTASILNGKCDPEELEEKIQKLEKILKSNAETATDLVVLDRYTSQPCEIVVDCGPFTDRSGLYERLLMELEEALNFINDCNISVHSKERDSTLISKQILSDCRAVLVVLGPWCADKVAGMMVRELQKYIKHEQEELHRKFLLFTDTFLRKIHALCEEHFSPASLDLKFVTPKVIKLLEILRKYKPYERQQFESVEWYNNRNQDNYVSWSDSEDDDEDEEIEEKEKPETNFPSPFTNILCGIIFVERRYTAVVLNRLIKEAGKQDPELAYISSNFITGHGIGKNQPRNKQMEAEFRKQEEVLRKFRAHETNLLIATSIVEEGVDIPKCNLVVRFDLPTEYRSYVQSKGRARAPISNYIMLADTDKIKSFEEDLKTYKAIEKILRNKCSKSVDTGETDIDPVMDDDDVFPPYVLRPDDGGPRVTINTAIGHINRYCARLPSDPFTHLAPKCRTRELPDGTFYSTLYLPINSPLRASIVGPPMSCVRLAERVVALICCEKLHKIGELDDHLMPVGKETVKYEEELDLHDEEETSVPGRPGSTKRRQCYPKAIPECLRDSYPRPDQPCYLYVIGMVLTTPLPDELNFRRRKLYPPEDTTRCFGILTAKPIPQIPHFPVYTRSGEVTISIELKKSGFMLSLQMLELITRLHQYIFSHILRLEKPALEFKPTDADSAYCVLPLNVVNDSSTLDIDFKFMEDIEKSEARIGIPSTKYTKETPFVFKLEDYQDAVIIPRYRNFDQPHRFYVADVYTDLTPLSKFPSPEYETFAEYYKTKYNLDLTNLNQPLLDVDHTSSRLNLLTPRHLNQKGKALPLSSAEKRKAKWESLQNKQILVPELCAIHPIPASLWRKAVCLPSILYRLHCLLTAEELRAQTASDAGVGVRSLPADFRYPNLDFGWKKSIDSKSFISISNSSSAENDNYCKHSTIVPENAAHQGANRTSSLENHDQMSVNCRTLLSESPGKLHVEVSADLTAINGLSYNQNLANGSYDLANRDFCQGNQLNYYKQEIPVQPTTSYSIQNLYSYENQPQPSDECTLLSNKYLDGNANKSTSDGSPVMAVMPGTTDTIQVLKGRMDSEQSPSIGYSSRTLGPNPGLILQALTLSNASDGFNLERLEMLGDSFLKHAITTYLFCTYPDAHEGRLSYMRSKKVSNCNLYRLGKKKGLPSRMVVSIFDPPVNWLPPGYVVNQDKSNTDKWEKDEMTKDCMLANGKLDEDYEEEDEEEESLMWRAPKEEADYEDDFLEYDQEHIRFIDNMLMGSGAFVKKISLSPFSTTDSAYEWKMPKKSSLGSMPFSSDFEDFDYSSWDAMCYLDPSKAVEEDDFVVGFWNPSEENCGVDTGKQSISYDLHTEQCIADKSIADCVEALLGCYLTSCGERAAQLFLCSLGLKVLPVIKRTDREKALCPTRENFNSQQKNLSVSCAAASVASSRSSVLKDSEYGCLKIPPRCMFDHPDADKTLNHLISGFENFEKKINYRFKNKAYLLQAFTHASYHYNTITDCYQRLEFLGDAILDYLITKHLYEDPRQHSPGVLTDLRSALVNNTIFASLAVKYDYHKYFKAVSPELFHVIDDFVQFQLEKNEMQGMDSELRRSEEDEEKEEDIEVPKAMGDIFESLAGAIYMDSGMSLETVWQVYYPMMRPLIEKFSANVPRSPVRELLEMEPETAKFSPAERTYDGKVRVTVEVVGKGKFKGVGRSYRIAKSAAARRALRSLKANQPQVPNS
Active calls of the source: *; ! = not confirmed by another sample. The sample as a whole holds a higher share of hits than the screen did.

SMILES	Dicer processing
CC(C)OC(=O)CSC1=C(C#N)C(c2ccccc2)CC(=O)N1 (configuration not stated)	0.73
Cn1c(=O)c2c(-c3ccccc3)n(C(CO)(CO)CO)cc2n(C)c1=O	0.81
S=C1NC2=C(CCc3ccccc32)C(c2ccccc2Cl)N1 (configuration not stated)	1.1
O=[N+]([O-])c1cccc2cn[nH]c12	-0.78
COc1ccc(C2CC(=O)C3=C(C2)Nc2ccccc2NC3c2ccc(OC)cc2)cc1 (configuration not stated)	4.5*
CC(C)(C)OC(=O)N1Cc2ccccc2C[C@H]1C(=O)NCCN1CCCCC1	-1.8
O=C(O)c1ccc(N2C(=O)C3C4C=CC(CO)(O4)C3C2=O)cc1 (configuration not stated)	-2
COc1ccc(-c2nc3n(n2)C(c2cccc(OC)c2OC)C2=C(CC(C)(C)CC2=O)N3)cc1 (configuration not stated)	2.3
CCOC(=O)N1CCN(C(=O)c2ccc([N+](=O)[O-])o2)CC1	3.5*
CCc1ccc(S(=O)(=O)Nc2ccc(-c3cn4cccc(C)c4n3)cc2)cc1	7.2*
FC(F)(F)c1cc(NC(=S)N2CCN(c3ncnc4sccc34)CC2)cc(C(F)(F)F)c1	-0.64
S=C(NCC1CC1)N/N=C/c1ccccc1Cl	19
N#CC1=C(Nc2ccccc2Cl)SC(c2ccncc2)NC1=O (configuration not stated)	0.01
O=C(NC1CCSC1=O)c1cccc(C(=O)NC2CCSC2=O)c1 (configuration not stated)	3*
Cc1cccc(C)c1N1C(=O)CSCC1=O	-2.4
N#Cc1c(-c2ccc(F)cc2)c2c([nH]c1=O)-c1ccccc1CC2	0.96
O=C(NC(Sc1ncccn1)C(=O)c1ccccc1)c1ccccc1 (configuration not stated)	-0.62
C=C(C)CSc1nnc2c(n1)[nH]c1ccccc12	3.6*
COC(=O)c1cnc(Sc2ccccc2NS(C)(=O)=O)c([N+](=O)[O-])c1	-1.1
CCOc1ccc(C2C(C(=O)OC)=C(C)NC3=C2C(=O)CC(c2ccc(OC)c(OC)c2)C3)cc1 (configuration not stated)	3.2*
Cc1c(C(=O)N(Cc2cccs2)C2CCS(=O)(=O)C2)oc2ccccc12 (configuration not stated)	1.7
Cc1cc2nc3c(c(C(F)(F)F)n2n1)CCc1ccccc1-3	-1.6
COc1cc(CNCc2cc(Br)ccc2OC)cc(OC)c1	0.2
CCCC12CN3CC(CCC)(CN(C1)C3c1ccc(OC)c(OC)c1)C2=O (configuration not stated)	23
O=C1/C(=C/c2ccccc2)CCCC1CN1CCOCC1 (configuration not stated)	-0.96
SMILES	Dicer processing
COc1ccc(NC(=O)Nc2cccc(NC(=O)Nc3ccc(OC)cc3)c2F)cc1	-0.32
Cc1cc(C)nc(SCC(=O)c2c(C)[nH]c3ccccc23)n1	2.9
CC(C)(C)NC(=O)CSc1nnc(NC(=O)Cn2c(=O)oc3ccccc32)s1	1.6
COC(=O)C(C(C(=O)OC)N1CCOCC1)N1CCOCC1 (configuration not stated)	-1
CCN(CC)CCNc1ncnc2c1sc1nc(CC(C)C)c3c(c12)CC(C)(C)OC3	0.09
CCOC(=O)c1cnc2cc(Cl)c(F)cc2c1OCC	1.9
COc1ccc(C2C(C(=O)OC3CCCCC3)=C(C)NC3=C2C(=O)CC(C)(C)C3)cc1O (configuration not stated)	0.85
CCCc1[nH]nc2c1C(c1cccc(O)c1)C(C#N)=C(N)O2 (configuration not stated)	-4.2
O=C(CSc1nc2ccccc2nc1N1CCOCC1)N1CCCc2ccccc21	3.4*
CCOC(=O)NC(=O)/C(C#N)=C/c1ccc(N(C)C)cc1	3.4*
C=CCOC(=O)c1sc(N2C(=O)c3oc4ccc(C)cc4c(=O)c3C2c2ccc(O)cc2)nc1C (configuration not stated)	3.3*
O=C(NCCCCCCNC(=O)NCc1ccccc1)NCc1ccccc1	-0.41
O=C(Nc1ccccc1)c1cncc(C#Cc2ccccc2)c1	-0.23
O=C(CC1(O)C(=O)Nc2ccccc21)c1ccc(C2CCCCC2)cc1 (configuration not stated)	4.2*
O=C(O)C1C2C=CC(O2)C1C(=O)NCc1cccnc1 (configuration not stated)	1.1
COc1ccc(C2C(C(=O)c3cccs3)=C(O)C(=O)N2CCCn2ccnc2)cc1 (configuration not stated)	-0.81
CN(C)CCCNc1sc(-c2ccccn2)c([N+](=O)[O-])c1[N+](=O)[O-]	0.03
Cc1cccc(CN2CCN(CC3CC4C=CC3C4)CC2)c1 (configuration not stated)	2.1
COc1cc(/C=N/NC(=S)NCCc2ccccc2)cc(OC)c1OC	-0.71
NC(=O)NS(=O)(=O)c1ccc(N)cc1	1
Nc1c(C(=O)c2ccc(Oc3ccccc3)cc2)oc2ccccc12	3.8*
CCOC(=O)C1=C(c2ccccc2)Nc2ncnn2C1c1ccc(F)cc1 (configuration not stated)	-0.11
CN1C(=O)c2cccc3cccc(c23)C1=O	-1.1
O=C1c2cc([N+](=O)[O-])ccc2-c2c1cc([N+](=O)[O-])cc2C(=O)N1CCCCC1	-0.39
CSc1c(C#N)c(-c2cccs2)nn1C(=O)C(C)(C)C	-2.6
SMILES	Dicer processing
Cn1c(/C=C/c2cccc(Oc3ccccc3)c2)c([N+](=O)[O-])c(=O)n(C)c1=O	-0.61
Cc1nc(C)c(-c2csc(Nc3ccc(O)cc3)n2)s1	6.1*
O=C1CC(C(=O)Nc2ccc(Br)cc2)SC(=Nc2ccccc2)N1 (configuration not stated)	-1.8
CC(C)(Oc1ccc(Cl)cc1)C(=O)N1CCC2(CC1)NC(=O)c1ccccc1O2	-0.43
Cc1cc(C)c(NS(=O)(=O)c2cc([N+](=O)[O-])ccc2C)c(C)c1	0.22
O=C(Nc1nnc(CCS(=O)(=O)c2ccc3ccccc3c2)s1)C1CCCCC1	-0.45
CCOC(=O)c1c(NC(=O)COc2ccc(Br)c(C)c2)sc2c1CCC2	0.34
Cc1oc2cc(O)ccc2c(=O)c1-c1nc2ccccc2n1C	1
O=C(CSc1n[nH]c(-c2ccco2)n1)c1ccc(O)cc1O	10*
Cc1c(CC(=O)NNS(=O)(=O)c2ccccc2C(F)(F)F)sc2ccc(Cl)cc12	0.58
COC(=O)c1c(-c2c(Cl)cccc2Cl)noc1/C=C/N(C)C	-0.53
COc1ccc(C2Nc3ccccc3NC3=C2C(=O)CC(c2ccc(OC)c(OC)c2)C3)cc1 (configuration not stated)	2.5
COc1cccc(C2C(C(=O)OC(C)C)=C(C)NC3=C2C(=O)CC(c2cccs2)C3)c1OC (configuration not stated)	2.7
CC(C)(C)c1csc(N/N=C/c2ccc(Cl)cc2)n1	1.8
c1ccc(-c2nc(NCCN3CCOCC3)c3ccccc3n2)cc1	3.3*
O=C(Nc1ccc(F)cc1F)C(=S)NC1CCCCC1	-0.8
Cc1cc(C(=O)NC(=O)NNc2c(Cl)cncc2Cl)nn1-c1c(Cl)cc(Cl)cc1Cl	2.4
CCOCCOC(=O)C1=C(C)NC2=C(C(=O)CCC2)C1c1ccc(SC)cc1 (configuration not stated)	1.1
CCOCCOC(=O)C1=C(C)NC2=C(C(=O)CC(C)(C)C2)C1c1ccc(OC)c(O)c1 (configuration not stated)	0.73
Cc1nc2ccccc2c2c1C(=O)N(c1cccc(C(=O)OCC(=O)C(C)(C)C)c1)C2=O	-1.5
CCc1ccc2[nH]c(C(=O)Nc3ccc(Br)c(C)n3)cc2c1	44*
Cc1cc(N)c(-n2c(-c3ccc(Cl)cc3)cn3c4c(=O)n(C)c(=O)n(C)c4nc23)cc1C	-1.2
c1ccc2c(-c3csc(-c4ccc(-c5ccno5)s4)n3)csc2c1	-1.4
COCCOC(=O)C1=C(C)NC2=C(C(=O)CC(c3ccccc3)C2)C1c1cc2c(cc1Cl)OCO2 (configuration not stated)	0.37
COc1ccc(C2C3=C(CC(c4ccco4)CC3=O)Nc3nc4ccccc4n32)cc1 (configuration not stated)	3.1*
O=C(Nc1ncccc1OCc1ccc(Cl)c(Cl)c1)Nc1cccc2ccccc12	-0.85
